In PubChem BioAssay (NCI):
About 83,000 compounds went through this panel and 20% of them were active in at least one assay; those are over-represented in the sample as a whole.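 Results are percent growth after 48 hours of single-concentration exposure. 100 means growth as in untreated cells, lower positive values show inhibition; negative values down to -100 show cell death.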 Unmarked numbers belong to inactive results. Activity calls are given as the source filed them. Rule for the calls: active = growth percent below 10; inactive = the rest.

Experiments:
Assay in all cases: NCI-60 one-dose screen, 48 h (100 = growth as untreated, 0 = no growth, -100 = all killed)
Conditions in all cases: 10 µM unless noted
[1] = test system: HT29 colon
[2] = test system: SNB-75 CNS
[3] = test system: SNB-19 CNS
[4] = test system: U251 CNS
[5] = test system: PC-3 prostate
[6] = test system: SK-MEL-5 melanoma
[7] = test system: UACC-62 melanoma
[8] = test system: LOX IMVI melanoma
[9] = test system: SK-MEL-28 melanoma
[10] = test system: SK-MEL-2 melanoma

Structure (SMILES)	growth [1]	growth [2]	growth [3]	growth [4]	growth [5]	growth [6]	growth [7]	growth [8]	growth [9]	growth [10]
COc1ccc2c(c1)C(=O)/C(=C/c1ccc([N+](=O)[O-])s1)O2	-22.7% (active)	12.2%	-5.72% (active)	-50.7% (active)	-15.7% (active)	-13.5% (active)	-48% (active)	-24.9% (active)	-33.9% (active)	-49.1% (active)
Nc1ccc2c3c(cccc13)-c1ccccc1-2	108%	74.2%	97.7%	94.9%	73%	98.4%	84.7%	91.7%	110%	105%
C[n+]1ccc(C#N)c2ccccc21	65.1%	85.7%	109%	104%	107%	99.1%	115%	85.5%	106%	77.5%
COc1ccc2c(c1)nc(N)c1c3cc(C)c(C)cc3cn21	37.9%	92.8%	77.5%	53.9%	90.3%	58.8%	44%	75.4%	81.1%	84.4%
COc1cc(OC)c2cc(C(=O)O)c(=O)oc2c1	119%	125%	98%	109%	127%	94.6%	95.5%	67%	118%	-11% (active)
Cc1c(C(N)=O)sc2c1c(=O)n(Cc1ccccc1)c1nnc(SCC(=O)Nc3ccc(Cl)cc3)n21	37.1%	-52% (active)	58%	20.2%	38.1%	51.8%	57.6%	41.8%	17.3%	0.559% (active)
Nc1nc2ncc(CCNc3ccc(C(=O)NC(CCC(=O)O)C(=O)O)cc3)nc2c(=O)[nH]1 (stereo not given)	109%	81.3%	111%	100%	106%	98.9%	99.6%	98.3%	125%	2.9% (active)
O=C(O)C(=O)O	109%	67.4%	91.7%	90%	110%	99.5%	98.7%	92.9%	99.5%	88.3%
Cc1c(C(N)=O)sc2nc(SCC(=O)Nc3ccc(Cl)cc3)n(-c3ccccc3)c(=O)c12	87.9%	94.3%	101%	98.4%	73%	110%	96.8%	98.1%	181%	-16.1% (active)
NC(=O)NN=C(C1CC1)C1CC1	103%	92.6%	106%	98.4%	112%	111%	110%	95.9%	116%	110%
CCN(CC)c1ccc(N=Nc2cc(Cl)ccc2Cl)c(NC(=O)CCC(=O)O)c1	111%	91.1%	110%	94.7%	90.1%	103%	101%	99.1%	120%	118%
Cc1nn(-c2ccccc2)c(Cl)c1C(CC(=O)c1ccc(Cl)cc1)CC(=O)c1ccc(Cl)cc1	77%	86.8%	82.4%	82.2%	73.1%	89.7%	82.4%	81.8%	112%	89.1%
CC[N+](CC)(CCOCCOCC[N+](CC)(CC)Cc1ccc([N+](=O)[O-])cc1)Cc1ccc([N+](=O)[O-])cc1	113%	85.7%	101%	100%	87.6%	96.8%	88.4%	104%	115%	106%
c1ccc(-c2nn[nH]n2)c(-c2ccc(CN3CCN(c4nsc5ccccc45)CC3)cc2)c1	58.6%	91.1%	98.3%	85.5%	84.7%	97.2%	91.4%	102%	113%	120%
